Consider ten compounds from PubChem BioAssay (Tox21).

Results filed as inconclusive are left out. Unmarked numbers belong to inactive results. Active and inactive are the calls of the source. Unless noted, calls follow the shape of the dose curve; as a rule, active = well fitted curve in the direction sought with a large enough effect in the repeat runs; inconclusive = weak or mixed curves; inactive = no such curve, though single readings can be large; an effect the other way counts as inactive or inconclusive.

In experiment [1] the target is Retinoic acid receptor RXR-alpha (Homo sapiens) (UniProt P19793). Nature of the experiment: qHTS assay to identify small molecule agonists of the RXR signaling pathway (AID 1159527; calls by dose curve; also: nearly all actives have a fitted effect of over 35% in size). Put shortly: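 Cells plated at 2,000/well, rested 5 hr at 37 C, pin-dosed with DMSO compound solutions, incubated 16 hr, then loaded with B/G FRET substrate for 2 hr at RT before dual-emission fluorescence reading.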
Retinoic acid receptor RXR-alpha (Homo sapiens), sequence (P19793 whole entry, looked up): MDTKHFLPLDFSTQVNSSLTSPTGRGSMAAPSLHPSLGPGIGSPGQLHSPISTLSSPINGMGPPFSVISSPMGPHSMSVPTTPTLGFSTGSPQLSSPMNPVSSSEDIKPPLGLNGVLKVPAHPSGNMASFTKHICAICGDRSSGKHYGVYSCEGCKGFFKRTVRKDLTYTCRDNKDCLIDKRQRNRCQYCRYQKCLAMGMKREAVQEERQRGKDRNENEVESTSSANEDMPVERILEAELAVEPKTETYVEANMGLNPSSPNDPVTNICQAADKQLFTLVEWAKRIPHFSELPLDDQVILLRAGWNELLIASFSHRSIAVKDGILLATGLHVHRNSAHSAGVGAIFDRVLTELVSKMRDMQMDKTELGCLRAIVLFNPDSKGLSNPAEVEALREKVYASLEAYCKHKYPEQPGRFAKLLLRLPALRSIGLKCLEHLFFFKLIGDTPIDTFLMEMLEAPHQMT
In general terms: In qHTS, concentration-response curves come from the screen itself.

A short description of experiment [2]: qHTS assay to identify small molecule antagonists of the retinoid acid receptor (RAR) signaling pathway - cell viability counter screen (AID 1159551). Also: nearly all actives have a fitted effect of over 35% in size. Put shortly:
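C3RL4 RARE-luciferase cells, 1,000/well, incubated overnight, then dosed with compound plus 1 uM retinol (final). After 6 hr at 37 C, viability read by CellTiter-Glo ATP luminescence following 30 min at room temperature.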

The nature of experiment [3]: qHTS assay to identify small molecule antagonists of the retinoic acid receptor (RAR) signaling pathway (AID 1159552; also: nearly all actives have a fitted effect of over 50% in size). Put shortly: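 Retinol at 1 uM final stimulated RARE-luciferase expression in C3RL4 cells exposed to test compounds for 6 hr at 37 C. Reduced luminescence, read 30 min after detection reagent, indicated pathway antagonism.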
Experiment [4] can be described thus: qHTS assay to identify small molecule agonists of the retinoic acid receptor (RAR) signaling pathway (AID 1159553). Also: potency is read from the fitted curve at half-maximal effect. The following applies: C3RL4 RARE luciferase reporter, agonist, 6 h; activation: at 73.3 µM (top of the series). The method, boiled down: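 C3RL4 RARE-luciferase cells were seeded at 1,000/well and grown overnight at 37 C, then exposed to compounds for 6 hr at 37 C, 5% CO2. Luciferase reagent was added and luminescence was read after 30 min at room temperature.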

Experiment [5] is described as follows: qHTS assay to identify small molecule antagonists of the estrogen related receptor (ERR) signaling pathway from Tox21 library - cell viability counter screen (AID 1224834). Also: nearly all actives have a fitted effect of over 30% in size. Put shortly: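 ERR reporter cells, 2,000 per well, rested 6 h, then exposed to compound in DMSO for 17.5 hours at 37 C. Viability read as fluorescence after 30 min with CellTiter-Fluor.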

The target of experiment [6] is Luciferin 4-monooxygenase (Photinus pyralis) (UniProt P08659). Nature of the experiment: qHTS assay to identify small molecule inhibitors of firefly luciferase (AID 1224835). Also: nearly all actives have a fitted effect of over 25% in size. Put shortly: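 Quantitative HTS format; KM concentrations of both substrates. Purified P. pyralis FLuc activity quantified from luminescence images.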
Luciferin 4-monooxygenase (Photinus pyralis), sequence (P08659 whole entry, looked up): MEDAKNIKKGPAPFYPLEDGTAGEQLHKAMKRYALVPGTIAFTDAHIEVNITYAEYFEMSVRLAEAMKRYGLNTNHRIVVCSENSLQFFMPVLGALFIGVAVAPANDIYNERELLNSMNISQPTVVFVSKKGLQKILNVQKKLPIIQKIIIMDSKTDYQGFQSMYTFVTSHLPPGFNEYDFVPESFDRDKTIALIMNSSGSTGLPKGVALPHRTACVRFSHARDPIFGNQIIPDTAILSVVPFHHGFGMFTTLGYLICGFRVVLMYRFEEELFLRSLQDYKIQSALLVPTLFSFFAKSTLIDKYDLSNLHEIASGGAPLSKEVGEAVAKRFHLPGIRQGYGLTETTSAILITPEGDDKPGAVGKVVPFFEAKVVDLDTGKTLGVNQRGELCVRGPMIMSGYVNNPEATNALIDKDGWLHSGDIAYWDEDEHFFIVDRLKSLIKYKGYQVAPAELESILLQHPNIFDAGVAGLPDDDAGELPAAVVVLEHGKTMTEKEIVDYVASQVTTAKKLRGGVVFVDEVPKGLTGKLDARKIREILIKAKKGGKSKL
Experiment [7] can be described thus: qHTS assay to identify small molecule agonists of the constitutive androstane receptor (CAR) signaling pathway - cell viability counter screen (AID 1224836). Also: nearly all actives have a fitted effect of over 45% in size. Put shortly: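 Cells were seeded and incubated 4 hrs. Compounds were added across 15 concentrations together with PK11195 at 0.75 uM final. Plates were incubated 23 hrs at 37 C. CellTiter-Fluor was added and fluorescence measured.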

Experiment [8] is described as follows: qHTS assay to identify small molecule antagonists of the constitutive androstane receptor (CAR) signaling pathway - cell viability counter screen (AID 1224837). Also: nearly all actives have a fitted effect of over 45% in size. The method, boiled down: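 HepG2 cells stably carrying hCAR and CYP2B6-2.2kb reporter, stimulated with 50 nM CITCO and compounds at 15 concentrations for 23 h at 37 C. Viability measured by CellTiter-Fluor fluorescence.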

Experiment [9] has as its target Thyrotropin receptor (Homo sapiens) (UniProt P16473). Nature of the experiment: qHTS assay to identify small molecule agonists of the thyroid stimulating hormone receptor (TSHR) signaling pathway (AID 1224843; calls by dose curve; also: nearly all actives have a fitted effect of over 45% in size). Put shortly: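 Cell line HEK293 with TSHR; density 800/well. Exposure 30 min RT. Readout HTRF cAMP (cAMP-d2/anti-cAMP-cryptate), 1 h RT before reading.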
Experiment [10] in a line: qHTS assay to identify small molecule agonists of the hypoxia (HIF-1) signaling pathway - cell viability counter screen (AID 1224844; calls by dose curve; also: nearly all actives have a fitted effect of over 50% in size). Put shortly: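 HRE-bla ME-180 cells, 2,000/well in 0.5% dialyzed FBS medium, treated 17 h at 37C with compounds. Viability read in the same wells as the bla reporter, by CellTiter-Glo luminescence after 30 min at room temperature.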
The nature of experiment [11]: qHTS assay to identify small molecule agonists of H2AX (AID 1224845; active = well fitted activation curve with a large enough effect in the signal ratio in the repeat runs, not every such curve was filed as active; the % refers to the signal ratio). Put shortly:
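Wild-type CHO-K1 cells plated overnight, then exposed 3 hr at 37C to compounds at 15 concentrations (0.76% DMSO). Lysed, then HTRF anti-pH2AX(S139)-cryptate/anti-H2AX-d2 detection after 24 hr at room temperature; emissions 665 and 620 nm.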

Experiment [12] is described as follows: qHTS assay to identify small molecule agonists of the hypoxia (HIF-1) signaling pathway (AID 1224846; active = well fitted activation curve with a large enough effect in the signal ratio in the repeat runs, not every such curve was filed as active; the % refers to the signal ratio). Put shortly: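 HRE-bla ME-180 beta-lactamase reporter cells in medium with 0.5% dialyzed FBS, pre-incubated 5 h then exposed to compounds 17 h at 37C, 5% CO2; reporter induction read with CCF4-AM FRET substrate.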
Experiment [13] can be described thus: qHTS assay to identify small molecule agonists of H2AX - cell viability counter screen (AID 1224847; calls by dose curve; also: top concentration of the series differs between compounds; nearly all actives have a fitted effect of over 30% in size). The method, boiled down:
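Cytotoxicity counter screen in wild-type CHO-K1 cells: a 3 hr compound treatment at 37C across 15 concentrations, followed by CellTiter-Glo luminescence to gauge viable cells.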

Experiment [14] has as its target Nuclear receptor subfamily 1 group I member 3 (Homo sapiens) (UniProt Q14994). Nature of the experiment: qHTS assay to identify small molecule antagonists of the constitutive androstane receptor (CAR) signaling pathway (AID 1224838). Also: nearly all actives have a fitted effect of over 40% in size. Put shortly: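 HepG2 cells stably carrying hCAR and a CYP2B6-2.2kb luciferase reporter, seeded 4 hrs before compound (15 concentrations). Stimulated with 50 nM CITCO for 24 hr at 37 C. ONE-Glo luminescence read after 30 min at room temperature.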

For experiment [15] the target is unchanged. Nature of the experiment: qHTS assay to identify small molecule agonists of the constitutive androstane receptor (CAR) signaling pathway (AID 1224839). Also: nearly all actives have a fitted effect of over 15% in size. Also: potency is read from the fitted curve at half-maximal effect. Put shortly: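 Cells were plated and incubated 4 hrs, then dosed with compounds at 15 concentrations. PK11195 was added to 0.75 uM final. After 24 hrs at 37 C, luciferase luminescence was measured.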
Experiment [16] is described as follows: qHTS assay to identify small molecule antagonists of the estrogen related receptor signaling pathway with the pleiotropic PPARgamma coactivator (PGC) from Tox21 10K library - cell viability counter screen (AID 1224840; active = well fitted cell-killing curve with a large enough effect in the repeat runs, not every such curve was filed as active; also: nearly all actives have a fitted effect of over 40% in size). Put shortly:
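PGC/ERR cells (2,000/well) plated 6 h, then compound-treated for 17.5 h at 37 C. Viability measured by CellTiter-Fluor fluorescence after 30 min at 37 C, multiplexed with the pathway assay.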

Experiment [17] can be described thus: qHTS assay to identify small molecule antagonists of the estrogen related receptor signaling pathway with the pleiotropic PPARgamma coactivator (PGC) from Tox21 10K library (AID 1224841; call rule not given here; also: actives are mostly falling curves and most rising ones were filed inactive; nearly all actives have a fitted effect of over 50% in size). The method, boiled down:
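PGC/ERR cell line, 2,000 cells/well, pre-incubated 6 hours at 37 C, then exposed to compounds for 18 hours at 37 C; luciferase read with One-Glo luminescence after 30 min at room temperature.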

Experiment [18] in a line: qHTS assay to identify small molecule agonists of the estrogen related receptor signaling pathway with the pleiotropic PPARgamma coactivator (PGC) from Tox21 10K library (AID 1224842). Also: nearly all actives have a fitted effect of over 15% in size. The method, boiled down: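 PGC/ERR reporter cells (NTP line) were seeded 2,000 per well, rested 6 h at 37 C/5% CO2, then pin-dosed with compounds in DMSO for 18 h at 37 C; luciferase read by One-Glo luminescence after 30 min at room temperature.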

Experiment [19] can be described thus: qHTS assay to identify small molecule antagonists of the estrogen related receptor (ERR) signaling pathway from Tox21 library (AID 1224848). Also: nearly all actives have a fitted effect of over 50% in size. Put shortly:
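Screening used an ERR reporter line supplied by NTP, exposed for 18 h at 37 C to library compounds delivered in DMSO. Signal was luciferase luminescence developed with ONE-Glo at room temperature for 30 min.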

Thyrotropin receptor (Homo sapiens), sequence (P16473 whole entry, looked up): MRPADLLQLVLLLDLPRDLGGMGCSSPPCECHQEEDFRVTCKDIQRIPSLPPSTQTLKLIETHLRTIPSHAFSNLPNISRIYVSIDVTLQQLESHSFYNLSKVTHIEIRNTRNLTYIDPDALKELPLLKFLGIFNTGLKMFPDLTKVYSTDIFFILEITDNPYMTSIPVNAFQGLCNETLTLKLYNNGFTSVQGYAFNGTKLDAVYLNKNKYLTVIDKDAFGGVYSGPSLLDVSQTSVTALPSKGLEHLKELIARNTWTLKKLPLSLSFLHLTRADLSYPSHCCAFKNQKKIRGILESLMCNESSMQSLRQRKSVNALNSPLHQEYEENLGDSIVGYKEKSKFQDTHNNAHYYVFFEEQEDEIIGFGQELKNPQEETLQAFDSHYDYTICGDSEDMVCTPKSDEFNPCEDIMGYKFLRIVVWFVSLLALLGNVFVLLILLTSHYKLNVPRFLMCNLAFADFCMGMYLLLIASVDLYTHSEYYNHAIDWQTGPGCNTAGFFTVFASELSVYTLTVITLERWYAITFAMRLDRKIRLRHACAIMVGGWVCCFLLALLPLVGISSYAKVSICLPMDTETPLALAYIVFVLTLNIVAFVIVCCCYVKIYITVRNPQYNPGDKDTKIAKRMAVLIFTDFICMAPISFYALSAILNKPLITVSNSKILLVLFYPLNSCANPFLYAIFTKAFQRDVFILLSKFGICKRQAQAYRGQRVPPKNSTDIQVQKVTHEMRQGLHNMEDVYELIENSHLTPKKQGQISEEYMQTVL
Nuclear receptor subfamily 1 group I member 3 (Homo sapiens), sequence (Q14994 whole entry, looked up): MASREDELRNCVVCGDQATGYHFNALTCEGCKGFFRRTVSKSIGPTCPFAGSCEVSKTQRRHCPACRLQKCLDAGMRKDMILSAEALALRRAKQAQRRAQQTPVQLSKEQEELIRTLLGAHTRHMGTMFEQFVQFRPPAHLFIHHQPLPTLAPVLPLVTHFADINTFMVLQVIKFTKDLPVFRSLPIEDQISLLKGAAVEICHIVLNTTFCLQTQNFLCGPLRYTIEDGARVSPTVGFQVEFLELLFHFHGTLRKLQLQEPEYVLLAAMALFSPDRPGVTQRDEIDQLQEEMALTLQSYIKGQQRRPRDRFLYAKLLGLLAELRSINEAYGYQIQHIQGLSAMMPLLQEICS

With `CCCCC[Si](OCC)(OCC)OCC`, the Potency entry in experiment [1], in [3], in experiment [4], in experiment [5], in [6] and in experiment [8] was “inactive” throughout. The Potency result in experiment [13] was “inactive”. Further, the call in [2], in experiment [7], in experiment [9], in experiment [10], in [11] and in experiment [12] was inactive.

Regarding `FC(F)(F)/C(=N\OCC1OCCO1)c1ccc(Cl)cc1`, the Potency result in [1], in [3], in [4], in experiment [6], in [8] and in experiment [14] was “inactive” throughout. Besides, the Potency entry in experiment [15] was “inactive”. For the same compound, the call in experiment [2], in experiment [10], in experiment [11] and in experiment [12] was inactive.

In the case of `CC(C)CCC(=O)CCC(C)C`, the Potency result in experiment [1], in experiment [3], in [4], in [5], in experiment [6] and in experiment [8] was “inactive” each time. The Potency result in experiment [17] and in [19] was “inactive” each time. For the same compound, the outcome in experiment [2], in experiment [16], in experiment [18], in experiment [9], in experiment [10] and in [11] was inactive. Moreover, the result in [12] was inactive.

Take `CCCCCC1Nc2cc(C(F)(F)F)c(S(N)(=O)=O)cc2S(=O)(=O)N1` (stereo not drawn): the Potency entry in experiment [1], in experiment [3], in [4], in experiment [5], in [8] and in experiment [13] was “inactive” in each case. In addition, the call in experiment [2], in experiment [16], in experiment [9], in experiment [10], in [11] and in [12] was inactive.

As to `CC(=O)c1ccc(OCC(=O)N2CCCCC2)cc1`, the Potency entry in experiment [1], in [3], in [5], in experiment [8], in experiment [14] and in experiment [13] was “inactive” in each case. In experiment [19], the Potency entry is “inactive”. Moreover, the compound was classed as inactive in [2], in experiment [7], in experiment [16], in experiment [18], in experiment [9] and in experiment [11]. Moreover, in experiment [12], the outcome was inactive. Also, the Potency was 13.3 µM (active) in experiment [4] and 18.8 µM (active) in [15].

Take `NS(=O)(=O)c1ccccc1OC(F)(F)F`: the Potency result in experiment [1], in experiment [3], in [4], in experiment [5], in experiment [6] and in [8] was “inactive” in each case. Further, the Potency result in experiment [13] and in experiment [19] was “inactive” in each case. For the same compound, the compound was classed as inactive in experiment [2], in experiment [7], in experiment [16], in experiment [18], in experiment [10] and in [11]. In addition, in experiment [12], the compound was called inactive.

Take `C=CC(C)(O)CC/C=C(\C)CC` (stereo not drawn): the Potency result in experiment [1], in experiment [3], in [4], in experiment [5], in experiment [6] and in experiment [8] was “inactive” in each case. Moreover, the compound was called inactive in [16], in [9], in [10], in experiment [11] and in experiment [12].

Turning to `CCCCCN(CCCOC)C(=O)C(CCC(=O)O)NC(=O)c1ccc(Cl)c(Cl)c1` (stereo not drawn), the Potency result in experiment [1], in experiment [4], in experiment [5], in experiment [6], in experiment [8] and in experiment [17] was “inactive” each time. Also, the Potency entry in experiment [13] and in experiment [19] was “inactive” throughout. The outcome in experiment [2], in experiment [7], in [16], in experiment [18], in experiment [10] and in experiment [11] was inactive. The outcome in [12] was inactive.

For `CC(C)CCCC(C)CC=O` (stereo not drawn), the Potency entry in experiment [1], in [3], in experiment [4], in experiment [5], in experiment [6] and in experiment [8] was “inactive” in each case. Further, in experiment [13], the Potency result was “inactive”. Also, the call in experiment [2], in [7], in experiment [16], in [10], in [11] and in experiment [12] was inactive.

Take `CCOC(=O)CC(CC(=O)OCC)(OC(C)=O)C(=O)OCC`: the Potency entry in experiment [1], in experiment [3], in experiment [4], in experiment [5], in [6] and in experiment [8] was “inactive” throughout. The Potency entry in [14] and in experiment [13] was “inactive” each time. Besides, the call in [7], in experiment [10], in experiment [11] and in [12] was inactive.
